gsp antag – qHTS for Antagonists of gsp, the Etiologic Mutation Responsible for Fibrous Dysplasia/McCune-Albright Syndrome: qHTS; gsp-mutant cells, cAMP HTRF, 30 min; Potency, µM (top dose mostly 76.9 µM), for the others: at the top dose activity change, negative = inhibition, hits mostly inhibitors; actives 0.4% (n = 340,000); AID 624288, 2012; calls by dose curve; cell line not stated here;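 further: intracellular cAMP measured with PDE inhibitor Ro 20-1724 present during compound exposure; potency means the concentration at half of the fitted maximal effect; on the % scale 0 is the no-effect control and ±100 the full control effect; nearly all actives have a fitted effect of over 65% in size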
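G418-selected cells were plated in DMEM/10% FBS for 16-24 h at 37C, then treated with compounds plus the PDE inhibitor […] (300 uM solution added) for 30 min at 37C. Intracellular cAMP was measured by HTRF after 30 min lysis at room temperature.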
TSHR antag – Antagonists of the Thyroid Stimulating Hormone Receptor: HTS campaign; Thyrotropin receptor (Homo sapiens), P16473; TSHR-expressing cells, TSH-stimulated cAMP HTRF, 2 h; active compounds read low; activity change, negative = inhibition, % at 11.5 µM; actives 0.2% (n = 330,000);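 active means activity change below a set negative limit, meaning inhibition stronger than a set level, cut at about -70% in these data; inconclusive means activity change between two set negative limits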; further: on the % scale 0 is the no-effect control and ±100 the full control effect
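Cell-based HTRF cAMP assay; TSHR cells + compound, TSH EC80 (4nM final), 2 h, 37 deg C. Lysis with anti-cAMP cryptate and cAMP-d2, 30 min RT, read 665/620 nm.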
RXFP1 ag – qHTS Assay for Agonists of the Relaxin Receptor RXFP1; Relaxin receptor 1 (Homo sapiens), Q9HBX9; HEK293T-RXFP1 cAMP TR-FRET, 30 min; response scale: percent of porcine relaxin response, buffer zero; Potency, µM (titrated, usually from 57.5 µM), without a hit: at the highest dose activation, hits mostly activators; actives 0.3% (n = 370,000); active means well fitted activation curve with a large enough effect; inconclusive means small, poorly fitted or top-dose-only effect; further: potency means the concentration at half of the fitted maximal effect; on the % scale 0 is the no-effect control and ±100 the full control effect; nearly all actives have a fitted effect of over 60% in size
Target sequence (Q9HBX9 whole entry, looked up): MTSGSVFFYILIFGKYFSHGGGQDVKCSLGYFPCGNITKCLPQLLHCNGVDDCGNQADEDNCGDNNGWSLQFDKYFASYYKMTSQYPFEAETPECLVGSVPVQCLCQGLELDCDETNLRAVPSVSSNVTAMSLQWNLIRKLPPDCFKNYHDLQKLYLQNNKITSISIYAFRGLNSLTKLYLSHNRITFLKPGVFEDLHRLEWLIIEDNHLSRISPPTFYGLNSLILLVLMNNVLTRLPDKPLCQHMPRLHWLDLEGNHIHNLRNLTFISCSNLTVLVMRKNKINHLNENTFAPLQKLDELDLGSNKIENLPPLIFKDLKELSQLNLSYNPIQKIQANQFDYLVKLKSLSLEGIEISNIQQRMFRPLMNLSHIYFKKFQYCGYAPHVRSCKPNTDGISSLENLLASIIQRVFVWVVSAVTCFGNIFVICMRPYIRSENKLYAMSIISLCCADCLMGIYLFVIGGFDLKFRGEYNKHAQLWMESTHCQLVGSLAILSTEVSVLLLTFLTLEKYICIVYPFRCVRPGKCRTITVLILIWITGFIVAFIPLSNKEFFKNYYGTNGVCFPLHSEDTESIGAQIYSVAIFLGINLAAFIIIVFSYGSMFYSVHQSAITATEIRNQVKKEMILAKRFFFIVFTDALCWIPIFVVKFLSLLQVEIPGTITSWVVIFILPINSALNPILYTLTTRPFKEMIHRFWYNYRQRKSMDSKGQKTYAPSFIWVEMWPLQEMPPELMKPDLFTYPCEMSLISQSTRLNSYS
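HEK293T cells stably expressing RXFP1 were pretreated with the PDE4 inhibitor Ro 20174, exposed to compounds for 30 min at 37C, lysed, and cAMP was read by TR-FRET. Data normalized to buffer (basal) and 29 nM porcine relaxin (100%).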
RXFP1 antagonist – qHTS Assay for Antagonists of the Relaxin Receptor RXFP1 | actives 0.59% (n = 350,000) | activity change, negative = inhibition, % at 57.5 µM | AID 1259400, 2018 | Relaxin receptor 1 (Homo sapiens), Q9HBX9 | HEK293-RXFP1, relaxin-stimulated cAMP HTRF, 30 min; active compounds read low;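 active means activity change of -60% or lower, but not beyond a set lower limit; inconclusive means change between -60% and -40%, or beyond the set limit; inactive means change above -40%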; further: on the % scale 0 is the no-effect control and ±100 the full control effect
gsp agonist – qHTS for Agonist of gsp, the Etiologic Mutation Responsible for Fibrous Dysplasia/McCune-Albright Syndrome: qHTS; gsp mutant cells, cAMP HTRF, 30 min; Potency, µM (top dose mostly 76.9 µM), for inactives: top-dose activation (cAMP increase), usual class: activators; actives 0.13% (n = 340,000); active means well fitted activation curve with a large enough effect; inconclusive means small, poorly fitted or top-dose-only effect, or another doubt; inactive means no such curve, though single readings can be large or run the other way; cell line not stated here;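 further: phosphodiesterase inhibitor Ro 20-1724 added with compounds to block cAMP breakdown; potency means the concentration at half of the fitted maximal effect; nearly all actives have a fitted effect of over 60% in size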
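Cells in DMEM/10% FBS with G418 were pretreated with compounds in DMSO plus […] (300 uM stock) for 30 min at 37C. cAMP was measured by HTRF (cAMP-d2 plus anti-cAMP antibody-K) after 30 min at room temperature.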
* marks the source's active call; other numbers are inactive results; ? = inconclusive; . = no result given; ! = not active in a repeat; [ ] = another dose, or the depositor's remark. Only some compounds are listed: those with a hit (about 1% of all), similar ones and a draw of the others.

SMILES	gsp antag	TSHR antag	RXFP1 ag	RXFP1 antagonist	gsp agonist
Cc1ccc(CN2CCN(C3CCN(C(=O)c4ccccc4)CC3)C(=O)C2=O)cc1	.	.	0.7%	-13.1	.
Nc1c(NC/C=C\COc2cc(CN3CCCCC3)ccn2)c(=O)c1=O	.	.	.	-12.6	.
O=C(Nc1cccc2ccccc12)c1ccc(F)cc1	0.1%	-0.3	0.4%	10.7	30.8%
Cc1cc(C)n(-c2ccc(C(=O)Nc3ccc(C)c(S(=O)(=O)N4CCOCC4)c3)cc2)n1	35.5µM*	-25.3	-2.2%	-23.0	-0.6%[15.4 µM]
Cc1ccc(CS(=O)(=O)c2ncc(Cl)c(C(=O)Nc3ccc(OC(F)F)cc3)n2)cc1	?	?	-1.1%	-65.5*	-6.7%[15.4 µM]
Cc1c(C#N)c2ncn(Cc3ccccn3)c(=O)c2n1-c1ccccc1	28.2µM*	1.7	1.8%	6.8	10.5%
CC(=O)O[C@]1(C(C)=O)CC[C@H]2[C@@H]3C=C(Cl)C4=CC(=O)CC[C@]4(C)[C@H]3CC[C@@]21C	-20.1%	22.4	0.2%	-83.4*	.
COC(=O)C1CCN(C(=O)c2cc(-c3ccc(Cl)s3)nc3ccccc23)CC1	31.6µM*	30.1	7.9%	-27.9	?
Cc1cc(C)nc(N2CCC(C(=O)N3CCN(c4cc(Cl)ccc4C)CC3)CC2)n1	28.2µM*	-19.0	4.1%	-19.9	?
COc1ccc2cc(CNCCOCCOCCNCc3ccc4cc(OC)ccc4c3)ccc2c1	19.0%	.	.	-88.7*	3.1%
COc1ccc(N2CCN(C(=O)CCCCCn3c(=S)[nH]c4cc5c(cc4c3=O)OCO5)CC2)cc1	2.8%	-7.9	?	?	10.9%
Cc1cc(=O)c2c(O)c3c(O)cc(=O)c4c3c3c(cc(O)c1c23)C(C)(C)C=4O	.	.	.	-9.6	.
CC(C)NC(=O)C1CCC(Cn2c(=O)c3sccc3n(CC(=O)Nc3ccccc3)c2=O)CC1 (stereo not drawn)	.	.	1.4%	-1.3	.
COc1ccc(-c2nc(CSCC(=O)N3CCN(c4ccccc4)CC3)c(C)o2)cc1	.	.	-1.3%	-35.0	.
O=C(c1ccc(F)cc1)N1c2nc(-c3ccco3)nn2C2(CCCCC2)[C@@H]2CCCC[C@@H]21	.	.	2.9%	-70.9*	.
COc1cccc(/C=N/NC(=O)c2nnn(-c3nonc3N)c2-c2cccs2)c1	?	23.5	-3.2%	-6.3	?
CCCCOC(=O)c1ccc(Nc2ncnc3[nH]ncc23)cc1	.	.	-0.4%	.	.
Cc1nc2ccc(NC(=O)c3ccc(Br)o3)cc2s1	1.0%	6.8	-0.7%	-91.8*	-1.4%[15.4 µM]
CCOc1ccc(CCNC(=O)CCCn2c(=O)c3cccn3c3cccnc32)cc1OCC	?	-4.3	?	-95.6*!	-0.1%
O=C(NCCc1nc2ccccc2n1CCOc1ccc(Cl)cc1)C1CCCCC1	.	.	-0.7%	.	.
CCN1/C(=C/C(C)=C/c2sc3ccccc3[n+]2CC)Sc2ccccc21	35.5µM*	-16.8	4.6%	-118.9*	-93.4%
COCCNC(=O)c1ccc(-n2c(-c3ccccc3)cc3c2CCC(C)C3)cc1 (stereo not drawn)	.	.	-1.5%	-70.7*	.
Oc1cccc(-c2c3nc(c(-c4cccc(O)c4)c4ccc([nH]4)c(-c4cccc(O)c4)c4nc(c(-c5cccc(O)c5)c5ccc2[nH]5)CC4)C=C3)c1	.	.	.	-100.3*	.
C=CCn1c(=O)[nH]c2cc(C(=O)N3CCN(c4cccc(Cl)c4)CC3)ccc2c1=O	31.6µM*	-9.7	0.0%	-5.7	-42.3%
Cc1ccc(CNC(=O)CN(C)S(=O)(=O)c2ccc3c(c2)n(C)c(=O)c(=O)n3C)cc1	-3.0%	6.8	9.8%	-68.4*	17.5%
SMILES	gsp antag	TSHR antag	RXFP1 ag	RXFP1 antagonist	gsp agonist
O=C(CSc1ncc2c(n1)-c1cc(Cl)ccc1N(Cc1ccccc1)S2(=O)=O)NCc1ccccc1	.	.	1.5%	.	.
CS(=O)(=O)N(Cc1ccccc1)c1ccc(C(=O)N2CCN(c3cccc(Cl)c3)CC2)cc1	-5.0%	-91.9*	0.2%	-19.3	-17.6%
CC1=NN(c2ccccc2)C(=O)/C1=C\C=C\c1ccccc1	-7.6%	-4.9	1.6%	-62.8*	14.9%[15.4 µM]
Cc1cccc(Cn2c(SCc3ccc(C(=O)NCc4ccccc4)cc3)nc3cccnc32)c1	.	.	3.9%	-3.9	.
COc1ccc(C)cc1NC(=O)C1CCCN(S(=O)(=O)c2ccc3c(c2)oc(=O)n3C)C1 (stereo not drawn)	.	.	2.3%	.	.
O=C(Nc1ccc2nc3n(c(=O)c2c1)CCCCC3)C(=O)N1CCN(c2ccccc2F)CC1	-3.5%	-121.8*	0.4%	29.8	27.2%
CC(=O)c1cc(-c2ccccc2)n(CC(=O)Nc2ccc(C)cc2C)c1C	.	.	-0.5%	6.5	.
C=C1CC(Cn2cc(Br)c(=O)[nH]c2=O)(c2ccc(-c3ccccc3)cc2)OC1=O (stereo not drawn)	6.8%	.	.	-89.7*	13.4%
COC(=O)c1cc(-c2ccc3c(c2)OCO3)nc2ccccc12	?	-12.7	5.3%	-0.1	-19.5%
COc1cc(NC(=O)CN2CCCN(Cc3cccc(F)c3)S2(=O)=O)cc(OC)c1	.	.	-1.4%	-8.6	.
CCc1ccc(NC(=O)C2CCN(S(=O)(=O)c3cnc[nH]3)CC2)cc1	12.0%	-0.9	-1.7%	12.0	-14.7%
O=Nc1c(-c2c(O)[nH]c3cc(Br)ccc23)[nH]c2ccccc12	20µM*	-10.7	-0.5%	.	.
Nc1nonc1-n1nnc(C(=O)N/N=C/c2cccnc2)c1CSc1ccccc1	-22.4%	0.8	-0.2%	-6.1	-81.0%
CCOC(=O)C1CCN(C(=O)c2ccc(-n3ccc4ccccc43)s2)CC1	.	.	?	7.7	.
CC(=O)N1CCN(C(=O)c2cccc(S(=O)(=O)N3CCN(c4ccccc4)CC3)c2)CC1	-3.8%	-0.8	0.9%	0.3	?
O=Cc1cc(N=Nc2cccc(C(=O)O)c2)ccc1O	-3.4%	-17.2	0.7%	-12.9	1.4%
COC(=O)COc1ccc(NS(=O)(=O)c2cccc([N+](=O)[O-])c2)cc1	?	-18.7	0.9%	-65.8*	-3.3%[15.4 µM]
CC(C)N=c1scc(-c2cccs2)n1/N=C/c1ccc(O)c(O)c1O	-13.6%	-39.2	1.4%	-62.6*	-25.5%
CN(C)C(=O)NC1c2ccccc2-c2ccccc21	12.3%	-3.1	-0.7%	2.5	?
